Test results published in PubChem BioAssay (NCATS).
Where “and” joins values, the source holds several entries; their conditions need not be identical. Equal values may be shown once. Records with an inconclusive call do not appear. The source holds several records for some structures; these can differ, active in one and inactive in another. Calls of active or inactive are those of the source. Calls come from the whole dose curve; as a rule, active = well fitted curve in the direction sought with a large enough effect; inconclusive = small, poorly fitted or top-dose-only effect, or another doubt; inactive = no such curve, though single readings can be large; an effect the other way counts as inactive or inconclusive.

Assays:
[1] = system: HaCat; assay: Cytotoxic Profiling of Annotated Libraries Using Quantitative High-Throughput Screening (AID 1296008); settings: Five cell lines viability, CellTiter-Glo ATP luminescence, 48-72 h; max response: active compounds read low; note: nearly all actives have a fitted effect of over 60% in size
Procedure, shortened: (§1)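 Compounds were pin-transferred onto cells and incubated 48 or 72 hr at 37 degree Celsius, 95% humidity. CellTiter-Glo was added, plates sat 10 min at room temperature, then ATP-coupled luminescence was imaged as the viability read-out.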

[2] = system: KB-3-1; assay: as above; settings: Five cell lines viability, CellTiter-Glo ATP luminescence, 48-72 h; max response: active compounds read low
Procedure, shortened: as §1

[3] = system: NIH3T3; assay: as above; settings: Five cell lines viability, CellTiter-Glo ATP luminescence, 48-72 h; max response: active compounds read low
Procedure, shortened: as §1

[4] = system: HACAT; assay: qHTS assay to identify novel small-molecules to repurpose for Merkel cell carcinoma treatment (AID 1296009); settings: MCC and control cell lines, CellTiter-Glo viability, 72 h; at 44.8 µM (top of the series) unless noted; note: nearly all actives have a fitted effect of over 60% in size
Procedure, shortened: (§2)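 qHTS format: cells treated with library compounds in DMSO across 8 (NPC) or 11 (MIPE) concentrations. Readout after 72 hr at 37 degree celsius was CellTiter-Glo luminescence.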

[5] = system: MCC-13; assay: as above; settings: MCC and control cell lines, CellTiter-Glo viability, 72 h; series mostly up to 46 µM
Procedure, shortened: as §2

[6] = system: MCC-26; assay: as above; settings: MCC and control cell lines, CellTiter-Glo viability, 72 h; series mostly up to 46 µM
Procedure, shortened: as §2

[7] = system: MKL-1; assay: as above; settings: MCC and control cell lines, CellTiter-Glo viability, 72 h; series mostly up to 46 µM
Procedure, shortened: as §2

[8] = system: MKL-2; assay: as above; settings: MCC and control cell lines, CellTiter-Glo viability, 72 h; series mostly up to 46 µM
Procedure, shortened: as §2

[9] = system: UISO; assay: as above; settings: MCC and control cell lines, CellTiter-Glo viability, 72 h; series mostly up to 46 µM
Procedure, shortened: as §2

[10] = system: WaGa; assay: as above; settings: MCC and control cell lines, CellTiter-Glo viability, 72 h; series mostly up to 46 µM
Procedure, shortened: as §2

[11] = system: C33A; assay: Primary qHTS to identify gynecologic anti-cancer compounds using libraries of approved drugs and bioactive compounds (AID 1345084); settings: Gynecologic cancer cell panel viability, ATPlite luminescence, 48 h; series mostly up to 57.5 µM; note: nearly all actives have a fitted effect of over 55% in size
Procedure, shortened: (§3)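 48 h compound exposure at 37 C, 5% CO2; five-point qHTS. ATPlite luminescence readout of cell ATP.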

[12] = system: CAOV3; assay: as above; settings: Gynecologic cancer cell panel viability, ATPlite luminescence, 48 h; series mostly up to 57.5 µM
Procedure, shortened: as §3

[13] = system: CASKI; assay: as above; settings: Gynecologic cancer cell panel viability, ATPlite luminescence, 48 h; series mostly up to 57.5 µM
Procedure, shortened: as §3

[14] = system: Es-2; assay: as above; settings: Gynecologic cancer cell panel viability, ATPlite luminescence, 48 h; series mostly up to 57.5 µM
Procedure, shortened: as §3

[15] = system: HeLa; assay: as above; settings: Gynecologic cancer cell panel viability, ATPlite luminescence, 48 h; series mostly up to 57.5 µM
Procedure, shortened: as §3

[16] = system: Hek293T; assay: as above; settings: Gynecologic cancer cell panel viability, ATPlite luminescence, 48 h, control line for the selectivity index; series mostly up to 57.5 µM
Procedure, shortened: as §3

[17] = system: JEG-3; assay: as above; settings: Gynecologic cancer cell panel viability, ATPlite luminescence, 48 h; series mostly up to 57.5 µM
Procedure, shortened: as §3

[18] = system: HEK293; assay: Cytotoxic Profiling of Annotated Libraries Using Quantitative High-Throughput Screening (AID 1296008); settings: Five cell lines viability, CellTiter-Glo ATP luminescence, 48-72 h; max response: active compounds read low; note: nearly all actives have a fitted effect of over 60% in size
Procedure, shortened: as §1

[19] = system: NIH3T3; assay: qHTS assay to identify novel small-molecules to repurpose for Merkel cell carcinoma treatment (AID 1296009); settings: MCC and control cell lines, CellTiter-Glo viability, 72 h; at 44.8 µM (top of the series) unless noted; note: nearly all actives have a fitted effect of over 60% in size
Procedure, shortened: as §2
% is set by controls: 0 for no effect and ±100 for the full control effect; potency is the fitted concentration of half-maximal effect.

Cc1ccccc1C(OCCN(C)C)c1ccccc1 (centres undefined)
inactive: max response [1] -11.7% | outcome [1] | max response [2] 4.24% and -3.9% | outcome [2] | max response [3] -2.58% and 4.52% | outcome [4] | Potency [5] | Potency [6] | Potency [7] | Potency [8] | Potency [9] | Potency [10] | Potency [11] | Potency [12] | Potency [13] | Potency [14] | Potency [15] | Potency [16] | Potency [17]

CNC(=O)c1ccccc1Sc1ccc2c(/C=C/c3ccccn3)n[nH]c2c1
inactive: max response [2] -28.7% | Potency [6]
active: Potency [18] 23.7 µM and 14.6 µM | Potency [2] 11.6 µM | Potency [3] 8.41 µM and 7.31 µM | Potency [12] 10 µM and 8.91 µM | Potency [13] 11.2 µM | Potency [14] 15.8 µM and 17.8 µM | Potency [15] 3.98 µM and 3.55 µM | Potency [16] 10 µM and 12.6 µM

Nc1nc2ccc(OC(F)(F)F)cc2s1
inactive: max response [1] -58.3% | outcome [1] | max response [2] -6.76% | max response [3] -3.98% | outcome [4] | Potency [5] | Potency [6] | Potency [7] | Potency [8] | Potency [9] | Potency [10] | Potency [11] | Potency [12] | Potency [13] | Potency [14] | Potency [17]

CC1(C)SCCN(S(=O)(=O)c2ccc(OCC#CCO)cc2)[C@@H]1C(=O)NO
inactive: max response [18] -25.6% | outcome [2] | max response [3] -11.8% | Potency [5] | Potency [6] | Potency [8] | Potency [9]

Nc1nc2[nH]cc(CCc3ccc(C(=O)N[C@@H](CCC(=O)O)C(=O)O)cc3)c2c(=O)[nH]1
active: Potency [18] 1.48 µM | Potency [3] 1.18 µM | Potency [10] 2.35 µM
inactive: max response [2] -20.9% and 0.617% | Potency [5] | Potency [7] | Potency [8]

Cc1cc([C@@H](C)Nc2ccccc2C(=O)O)c2nc(N3CCOCC3)cc(=O)n2c1
inactive: Potency [5] | Potency [7]
active: Potency [18] 19.1 µM | Potency [3] 12.1 µM | Potency [9] 34 µM

COc1ccc(-c2ccc3c(N4CCOC[C@H]4C)nc(N4CCOC[C@H]4C)nc3n2)cc1CO
active: Potency [18] 0.0166 µM | Potency [2] 0.0118 µM | Potency [3] 0.0662 µM

C[C@]12CCC(=O)C=C1CC[C@@H]1[C@@H]2[C@@H](O)C[C@@]2(C)[C@H]1CC[C@]2(O)C(=O)CO
inactive: max response [18] -3.59% | max response [3] 1.04% | Potency [5] | Potency [7] | Potency [8] | Potency [9] | Potency [10] | Potency [11] | Potency [13] | Potency [14] | Potency [15] | Potency [16] | Potency [17]

Cc1cc(-c2ccc(CC(=O)Nc3ccc(-c4cccnc4)cc3)cc2)ccn1
active: Potency [18] 9.35 µM
inactive: outcome [1] | outcome [4] | Potency [5] | Potency [6] | Potency [7] | Potency [10]

Cc1ccccc1C(C(=O)NC1CCCC1)N(C(=O)Cn1cnc2ccccc21)c1cccc(F)c1 (centres undefined)
inactive: outcome [1] | max response [2] 7.7% | outcome [3] | outcome [4] | Potency [5] | Potency [6] | Potency [7] | Potency [8] | outcome [19] | Potency [9] | Potency [10]

COc1ccc(COc2cc3oc(=O)c4cc(C(C)O)ccc4c3cc2OC)cc1 (centres undefined)
active: Potency [18] 14.8 µM
inactive: outcome [1] | outcome [4] | Potency [5] | Potency [7] | Potency [8] | Potency [9]

S=C(NCc1ccc2c(c1)OCO2)N1CCN(c2ncnc3c2oc2ccccc23)CC1
active: Potency [18] 340 nM and 4.11 µM
inactive: max response [1] -0.756% and -9.04% | max response [3] -27.2% | Potency [5] | Potency [6] | Potency [15] | Potency [17]

Cc1ccc(N(CC2=NCCN2)c2cccc(O)c2)cc1
inactive: max response [1] 1.48% | outcome [1] | max response [2] 5.53% and -7.75% | max response [3] -17.8% and -24.2% | outcome [4] | Potency [5] | Potency [6] | Potency [7] | Potency [8] | Potency [9] | Potency [10] | Potency [11] | Potency [12] | Potency [13] | Potency [14] | Potency [15] | Potency [16] | Potency [17]

C[C@@H]1CN(Cc2ccc(F)cc2)[C@@H](C)CN1C(=O)c1cc2c(C(=O)C(=O)N(C)C)cn(C)c2cc1Cl
inactive: max response [1] -4.64% | outcome [1] | max response [2] 6.97% and -3.16% | max response [3] 1.1% | outcome [3] | outcome [4] | Potency [5] | Potency [6] | Potency [7] | Potency [8] | outcome [19] | Potency [9] | Potency [11] | Potency [12] | Potency [13] | Potency [14] | Potency [15] | Potency [16] | Potency [17]
